{
  "source": "PubChem BioAssay (NCI)",
  "note": "Compounds without any hit were thinned out: in the full panel of roughly 83,000, 20% have a hit.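 In brief: 96-well plates, 48 h treatment, single concentration, percent growth endpoint.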 Active and inactive are the calls of the source.",
  "data": [
    {"tested_on": "UACC-62 melanoma", "experiment": "NCI-60 one-dose screen, 48 h (100 = growth as untreated, 0 = no growth, -100 = all killed)", "settings": "10 µM unless noted", "procedure": "Growth inhibition of the UACC-62 human tumor cell line is measured as a screen for anti-cancer activity. Cells are grown in 96 well plates and exposed to the test compound for 48 hours. Compounds are tested at a single concentration, which is 10^-5 M for most compounds. The reported endpoint is percent growth (GI% or GIPRCNT), where numbers from 0 - 100% represent growth inhibition, and numbers from -100% - 0 represent cell death. For example, a value of 40 represents 60% growth inhibition. A value of 0 means no net growth occurred over the course of the experiment. A value of -40 indicates 40% of cells at the beginning of the experiment died by the end of the experiment. A value of -100 means all cells are dead at the end of the experiment.\nNCI-60 Human Tumor Cell Lines Screen was performed using the standard one-dose NCI protocol, which is described in more detail at https://dtp.cancer.gov/discovery_development/nci-60/default.htm.\nCompounds with GIPRCNT values below 10 were considered active. Activity score was based on GIPRCNT using the following formula: […]\nScore is 0 for GIPRCNT values of 100 or above, 50 for GIPRCNT values of 0, and 100 for GIPRCNT values of -100.", "values": [
      {"compound": "O=C1CC(N2C(=O)/C(=C/C(Cl)=C\\c3ccc([N+](=O)[O-])cc3)SC2=S)C(=O)N1c1ccc(Cl)cc1", "note": "(stereo not given)", "growth": "16.4% (inactive)"},
      {"compound": "O=C1/C(=C/c2ccc(Cl)cc2)COc2ccc(O)c(O)c21", "growth": "4.2% (active)"},
      {"compound": "CN(CCn1sc(=O)n(Cc2ccccc2)c1=O)Cc1ccc2c(Cl)cc(Cl)c(O)c2n1", "growth": "29.8% (inactive)"},
      {"compound": "CS(=O)(=O)Nc1cc(-c2ccc3ncnc(Nc4ccc5c(cnn5Cc5ccccn5)c4)c3c2)cnc1Cl", "growth": "61.8% (inactive)"},
      {"compound": "C=C(CNCCc1ccc(O)cc1)[C@@H]1CC[C@]2(CO)CC[C@]3(C)[C@H](CC[C@@H]4[C@@]5(C)CCC(NCCO)C(C)(C)[C@@H]5CC[C@]43C)[C@@H]12", "note": "(stereo not given in full)", "growth": "-80.8% (active)"},
      {"compound": "O=C1/C(=C/c2ccc(F)cc2)COc2ccc(O)cc21", "growth": "85.2% (inactive)"},
      {"compound": "CC(=O)OC[C@]12CCC(C)(C)C[C@H]1[C@@]1(O)[C@H](O)C[C@@H]3[C@@]4(C)CCCNC(C)(C)[C@@H]4CC[C@@]3(C)[C@]1(C)CC2", "growth": "105% (inactive)"},
      {"compound": "CC1=C(C(=O)OC(C)C)C(c2ccc3c(c2)OCO3)NC(=S)N1", "note": "(stereo not given)", "growth": "85.2% (inactive)"},
      {"compound": "Cn1ccnc1C(=O)C(=O)Nc1ccc(CC(=O)Nc2ccccc2)cc1", "growth": "95.5% (inactive)"},
      {"compound": "CC1=C(Nc2ccc(N3CCN(C)CC3)cc2)C(=O)c2cncnc2C1=O", "growth": "93.8% (inactive)"},
      {"compound": "C=CC(=O)NCc1ccc(Nc2nccc(-c3ccc(N4CCCC4)c(C#N)c3)n2)cc1", "growth": "33.8% (inactive)"},
      {"compound": "CCOC(=O)c1[nH]c(=O)c2c(C)nc(-c3ccccc3)cc2c1O", "growth": "109% (inactive)"},
      {"compound": "CCOC(=O)CNP(=O)(OC[C@@H](Cc1ccccc1)NC(=O)c1cc2ccccc2s1)Oc1ccccc1", "note": "(stereo not given in full)", "growth": "71.4% (inactive)"},
      {"compound": "O=C(O)[C@@H]1c2ccccc2-c2ccccc2[C@H]1C(=O)O", "growth": "96% (inactive)"},
      {"compound": "CC1(C)CCC(S(=O)(=O)c2ccc3c(c2)/C(=N\\O)c2cc(S(=O)(=O)N4CCC(O)(c5cccc(C(F)(F)F)c5)CC4)ccc2-3)CC1", "growth": "-84.9% (active)"},
      {"compound": "COc1ccc(/C=N/NC(=O)CCN2c3ccccc3Sc3ccccc32)cc1", "growth": "63% (inactive)"},
      {"compound": "CNC(=O)c1cc(Oc2ccc3c(c2)sc2nc(-c4cc(OC)c(OC)c(OC)c4)cn23)ccn1", "growth": "44.5% (inactive)"},
      {"compound": "CCN(CC)c1nc(SCc2ccccc2Cl)ncc1C", "growth": "81.2% (inactive)"},
      {"compound": "Oc1ccc(CN2CCC(N3CCCCC3)CC2)c2cccnc12", "growth": "14.9% (inactive)"},
      {"compound": "CCCCCCCCn1ccc2cc(NC(=O)CN3CCN(c4nc(C)cc(Cl)n4)CC3)ccc21", "growth": "76.4% (inactive)"},
      {"compound": "CCN(CC)CCOc1ccc(C(=C(C)c2ccc(Cl)cc2)c2ccc(OCCN(CC)CC)cc2)cc1", "growth": "-78.1% (active)"},
      {"compound": "C=C(C)[C@@H]1CC[C@]2(C)[C@H](CC=C3[C@@H]4[C@H](C)[C@@H](C)CC[C@]4(CO)CC[C@]32C)[C@@]1(C)CCCN", "growth": "79.4% (inactive)"},
      {"compound": "COc1ccc2nc3ccc(OC)cc3c(SCCCN)c2c1", "growth": "113% (inactive)"},
      {"compound": "COc1cc(CNC(=O)/C=C/C=C/c2ccc3c(c2)OCO3)ccc1OCc1cn(-c2ccc(C)c(C)c2)nn1", "growth": "56.9% (inactive)"},
      {"compound": "O=C(O)CCCN1C(=O)/C(=C/C(Cl)=C/c2ccccc2)SC1=S", "growth": "10.1% (inactive)"},
      {"compound": "Cc1cc(Cl)ccc1Nc1nc(C(F)(F)F)ccc1C(=O)N/N=C/c1ccc([N+](=O)[O-])cc1", "growth": "12.6% (inactive)"},
      {"compound": "C=CCc1c(O)c(C(=O)/C=C/c2ccc(Cl)cc2)c(OC)c2ccoc12", "growth": "48.1% (inactive)"},
      {"compound": "CO[C@H]1/C=C(/C)CCC[C@H](C)[C@H](O)[C@@H](C)C(=O)C(C)(C)[C@@H](O)CC(=O)O[C@@H]1/C(C)=C/c1csc(C)n1", "growth": "36.8% (inactive)"},
      {"compound": "COc1cccc([C@H]2c3[nH]c4ccccc4c3C[C@H]3C(=O)N(CCCCCCC(=O)NO)CC(=O)N23)c1", "growth": "36.8% (inactive)"},
      {"compound": "CCCCCCCCCCCCCCCC(N)c1ccccc1", "note": "(stereo not given)", "growth": "79.2% (inactive)"},
      {"compound": "COc1ccc(OC)c(C(=O)/C=C/c2cc3c(c(OC)c2OC)OCO3)c1", "growth": "55.4% (inactive)"},
      {"compound": "O=C(Cn1c2c(c3ccccc31)CCCC2)Nc1ccc(-c2nc3ccccc3s2)cc1", "growth": "90.1% (inactive)"},
      {"compound": "CCN1CCN(Cc2cn(CC(=O)Nc3ccc4c(ccn4Cc4ccccc4)c3)nn2)CC1", "growth": "95% (inactive)"},
      {"compound": "CCOC(=O)Cn1c(O)c(N=Nc2ccc(S(N)(=O)=O)cc2)c2cc(Br)ccc21", "growth": "83.3% (inactive)"},
      {"compound": "Cc1ccc(CNc2ccc(Cl)cc2NCc2ccc(C)c(O)c2)cc1O", "growth": "38.6% (inactive)"},
      {"compound": "CN(C)c1ccc(/C=C/C(=O)c2ccc(-n3cc(CN4CCN(c5cc6c(cc5F)c(=O)c(C(=O)O)cn6C5CC5)CC4)nn3)cc2)cc1", "growth": "55.8% (inactive)"},
      {"compound": "COC(C(=O)[C@@H](O)[C@@H](C)O)[C@@H]1Cc2cc3cc(O[C@H]4C[C@@H](O[C@H]5C[C@@H](O)[C@H](O)C(C)O5)[C@H](O)C(C)O4)c(C)c(O)c3c(O)c2C(=O)[C@H]1O[C@H]1C[C@@H](O[C@H]2C[C@@H](O[C@H]3C[C@@H](O)[C@H](OC)C(C)O3)[C@@H](O)C(C)O2)[C@H](O)C(C)O1", "note": "(stereo not given in full)", "growth": "-35.4% (active)"},
      {"compound": "CCCCCCNC(=O)Oc1ccc(/C(=C(/C)Cc2ccc(OC)cc2)c2ccc(OCCCN(C)C)cc2)cc1", "growth": "-25.1% (active)"},
      {"compound": "CCc1ccc(Oc2cn[nH]c2-c2ccc(OCCc3ccc(F)cc3)cc2O)cc1", "growth": "88.6% (inactive)"},
      {"compound": "COc1ccc(C(=O)C2C(c3ccc(OC)cc3)CN(C)C23C(=O)Nc2ccccc23)cc1", "note": "(stereo not given)", "growth": "66.3% (inactive)"}
    ]}
  ]
}
